Experimental data as given in the supplement of paper PMC7411054.

What follows are compounds tested on WPMY1-ACTB-RAB5A (assay: phenotypically active (imaging signature differs from DMSO and reproducible) at any of 0.3-9 uM (binary (1 = active, 0 = inactive)); higher = active). Settings: treatment time: 24 h.
Outline: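 Live-cell features were measured per well and normalised to solvent control wells after fifteen gene-edited A549, HepG2 and WPMY1 reporter lines had been treated for 24 h at 0.3, 1, 3 or 9 µM in four wells each. A condition was deviating when ≥3 of 4 wells sat beyond the 95th percentile of control Euclidean distances. It was reproducible when the median replicate Pearson correlation exceeded the 95th percentile of non-replicates. Phenotypic activity demanded both.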
With O=P(O)(O)C(O)(Cc1cccnc1)P(=O)(O)O [risedronate] the phenotypically active was 0 (inactive).
O=C(CCc1ccc(O)cc1)c1c(O)cc(O)cc1O[C@@H]1O[C@H](CO)[C@@H](O)[C@H](O)[C@H]1O [Phloridzin] was tested, and the phenotypically active was 0 (inactive).
In the case of CC(C)NCCCC1(C(N)=O)c2ccccc2-c2ccccc21 [indecainide], the phenotypically active is reported as 0 (inactive).
COc1c2occc2cc2ccc(=O)oc12 [methoxsalen] was tested, and the phenotypically active was 0 (inactive).
For CC(=O)N[C@@H](CC(=O)O)C(=O)N[C@@H](CCC(=O)O)C(=O)O [Spaglumic acid], the phenotypically active was 0 (inactive).
In the case of OCC(CO)N[C@H]1C[C@](O)(CO)[C@@H](O)[C@H](O)[C@H]1O [Voglibose], the phenotypically active is reported as 0 (inactive).
With CCOc1ccccc1OCCN[C@H](C)Cc1ccc(OC)c(S(N)(=O)=O)c1 [tamsulosin] the phenotypically active was 0 (inactive).
O=C1NC(=O)/C(=C\c2cccc(C(F)(F)F)c2)S1 was tested, and the phenotypically active was 0 (inactive).
In the case of NS(=O)(=O)c1cc(Cl)c(Cl)c(S(N)(=O)=O)c1 [diclofenamide], the phenotypically active is reported as 0 (inactive).
CN1CCN2c3ncccc3Cc3ccccc3C2C1 (stereo not drawn) [Mirtazapine] was tested, and the phenotypically active was 0 (inactive).
With O=C1N(c2ccccc2)c2ccccc2C1(Cc1ccncc1)Cc1ccncc1 [linopirdine] the phenotypically active was 0 (inactive).
C[C@H]1[C@H](C)CC[C@]2(C(=O)O)CC[C@]3(C)C(=CC[C@@H]4[C@@]5(C)CC[C@H](O)C(C)(C)[C@@H]5CC[C@]43C)[C@H]12 [Ursolic acid] was tested, and the phenotypically active was 0 (inactive).
CCOC(=O)[C@H](CCc1ccccc1)N[C@@H](C)C(=O)N1Cc2ccccc2C[C@H]1C(=O)O [quinapril] was tested, and the phenotypically active was 0 (inactive).
